Data taken from PubChem BioAssay (NCI).
Compounds without any hit were thinned out: in the full panel of roughly 83,000, 20% have a hit.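 Each cell line was grown in a 96-well plate and treated with one concentration of compound for 48 hours. Values below 10 were considered active.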 Active and inactive are the calls of the source.

Experiments:
Test in all cases: NCI-60 one-dose screen, 48 h (100 = growth as untreated, 0 = no growth, -100 = all killed)
Settings in all cases: 10 µM unless noted
[1] = test system: DU-145 prostate
[2] = test system: K-562 leukemia
[3] = test system: MALME-3M melanoma
[4] = test system: MDA-MB-231 breast
[5] = test system: RXF 393 renal
[6] = test system: SF-268 CNS
[7] = test system: SF-295 CNS
[8] = test system: SF-539 CNS
[9] = test system: UACC-257 melanoma
[10] = test system: M14 melanoma

Measured: growth

CCCCCCCCCNCCCCCCCCC
inactive: [1] 76.5% | [3] 18.4% | [4] 66.3% | [5] 50.5% | [6] 79.8% | [7] 66.6% | [8] 56.7% | [9] 67.2%
active: [2] 5.9% | [10] -48.6%

CC(=O)NCC(=O)N1[C@@H]2CC[C@H]1c1ccc(Nc3ncc(C(F)(F)F)c(NC4CCC4)n3)cc12
inactive: [1] 41.7% [2.5 µM] | [2] 44.8% [2.5 µM] | [3] 46.3% [2.5 µM] | [4] 38.1% [2.5 µM] | [6] 38.6% [2.5 µM] | [7] 60% [2.5 µM] | [8] 11.2% [2.5 µM] | [9] 59.8% [2.5 µM] | [10] 26.9% [2.5 µM]
active: [5] -12.8% [2.5 µM]

Cc1cc(C(O)CN(C)C)cc2c1ccc1cc(C(C)C)ccc12 (stereo not given)
inactive: [1] 55.7% | [6] 62.2% | [8] 71.5%
active: [2] -20.2% | [3] -77.3% | [4] -35.1% | [5] -47.8% | [7] -66.1% | [9] -74.4% | [10] -100%

Cc1ccc(-n2nc(C(C)(C)C)cc2NC(=O)NCc2cc(F)ccc2Oc2ccc3c(cnn3CCO)c2)cc1
active: [2] 3.71% | [3] -6.23% | [5] -10.3% | [9] -11.2% | [10] 9.06%
inactive: [1] 42.4% | [4] 14.1% | [6] 34.8% | [7] 26.9% | [8] 21.7%

COc1cc2ncnc(Nc3cccc(Cl)c3F)c2cc1OC(=O)N1CCN(C)C[C@H]1C
inactive: [1] 65% | [2] 60.9% | [3] 106% | [4] 78.7% | [5] 67.9% | [6] 73.4% | [7] 83.7% | [8] 84.1% | [9] 68.8% | [10] 84.9%

Cc1cccc(Cl)c1NC(=O)c1cnc(Nc2cc(N3CCOCC3)cc(S(C)(=O)=O)c2)s1
active: [1] -41.1% | [2] 6.1% | [4] 9.71% | [5] -34.8% | [8] 2.23%
inactive: [3] 42.2% | [6] 25.4% | [7] 53.8% | [9] 43.2% | [10] 42.4%

C[C@@H](Oc1cc(-n2cnc3ccc(CN4CCN(C)CC4)cc32)sc1C(N)=O)c1ccccc1C(F)(F)F
inactive: [3] 21% | [4] 27.2% | [5] 16.5% | [6] 31.6% | [7] 32.7% | [10] 15.7%
active: [1] 2.67% | [2] 6.08% | [8] -22.1% | [9] -25.5%

CNS(=O)(=O)Nc1nccc(Cc2c(C)c3ccc(Oc4ncccn4)cc3oc2=O)c1F
inactive: [1] 61.3% | [2] 26.2% | [4] 41% | [5] 44.9% | [6] 78% | [7] 70.6% | [8] 68% | [10] 13.3%
active: [3] 4.1% | [9] -5.41%

COc1ccc(F)c(F)c1C(=O)c1cnc(NC2CCN(S(C)(=O)=O)CC2)nc1N
active: [2] 5.89% | [3] -28.3% | [4] 2.97% | [5] -62% | [6] 6.42% | [7] 8.69% | [8] -33.8% | [9] -28% | [10] -23.6%
inactive: [1] 10.3%

CC(=O)C1CC(C)CCC1C(C)C (stereo not given)
inactive: [1] 111% | [2] 77% | [3] 126% | [4] 80.2% | [5] 107% | [6] 105% | [7] 120% | [8] 102% | [9] 111% | [10] 103%

O=c1[nH]c([C@@H]2CCCN2)nc2c1oc1ccc(Cl)cc12
inactive: [1] 73.1% | [2] 43% | [3] 64.2% | [4] 67.3% | [5] 72.4% | [6] 65.2% | [7] 52.7% | [8] 12.6% | [9] 64.6% | [10] 53.6%

Cc1cc(Nc2cc(N3CCN(C)CC3)nc(Sc3ccc(NC(=O)C4CC4)cc3)n2)n[nH]1
active: [2] 8.47% | [5] -18.7% | [8] 9.92%
inactive: [1] 55.7% | [3] 29.3% | [4] 37.1% | [6] 48.6% | [7] 32.7% | [9] 18.1% | [10] 22.3%

O=C1NC(=O)C(c2cnc3ccccn23)=C1c1cn2c3c(cc(F)cc13)CN(C(=O)N1CCCCC1)CC2
inactive: [1] 68.7% | [2] 27.9% | [3] 64.6% | [4] 70.2% | [5] 16.6% | [6] 64.7% | [7] 35.7% | [8] 53.8% | [9] 67.1% | [10] 50.7%

C#Cc1cccc(Nc2ncnc3cc(OCCOC)c(OCCOC)cc23)c1
inactive: [1] 35.8% | [2] 51.3% | [3] 67.6% | [4] 67% | [5] 46.1% | [6] 62.9% | [7] 84.9% | [8] 81.1% | [9] 85.7% | [10] 48.5%

CC1=CC2c3oc(-c4ccccc4)c(C(=O)c4ccccc4)c3CNC2C=C1 (stereo not given)
inactive: [1] 112% | [2] 95.8% | [3] 98.8% | [4] 88.4% | [5] 94.2% | [6] 97.9% | [7] 95.9% | [8] 109% | [9] 70.6% | [10] 96.1%

Cc1cc(Oc2ccccc2)ccc1Nc1ncnc2ccc(-c3cnc(Cl)c(NS(C)(=O)=O)c3)cc12
active: [3] 0.126% | [5] -31.6% | [7] 5.34% | [8] -15.3% | [9] 6.42%
inactive: [1] 32.1% | [2] 54.3% | [4] 17.4% | [6] 35.4% | [10] 19.5%

CC[C@H](CO)Nc1nc(NCc2ccccc2)c2ncn(C(C)C)c2n1
inactive: [1] 53.9% | [2] 58.5% | [3] 87.4% | [4] 75.6% | [6] 70.9% | [7] 59.8% | [8] 57.2% | [9] 91.6% | [10] 71.8%
active: [5] -22.3%

COCC(=O)NC/C=C/c1ccc2ncnc(Nc3ccc(Oc4ccc(C)nc4)c(C)c3)c2c1
inactive: [1] 30.7% | [2] 47.9% | [4] 42.7% | [5] 45.4% | [6] 52.3% | [7] 62.4% | [8] 48% | [9] 24.6% | [10] 13.1%
active: [3] 4.79%

CN(C)CCOC(=O)Nc1nc2ccc(Sc3ccccc3)cc2[nH]1
active: [8] -0.508% | [10] 0.259%
inactive: [1] 27.2% | [2] 15.7% | [3] 49.2% | [4] 47.8% | [5] 14.1% | [6] 51% | [7] 24.9% | [9] 49.1%

Nc1nc(Nc2ccccc2)c(C=Nc2ccccc2)c(=O)[nH]1
inactive: [1] 103% | [2] 90.4% | [3] 103% | [4] 104% | [5] 91.7% | [6] 94% | [7] 95.5% | [8] 85.5% | [9] 93.6% | [10] 91.5%

CCCCOc1nc2cc(Cl)ccc2cc1/C=C/c1cc(/C=C/c2cc3ccc(Cl)cc3nc2OCCCC)n(-c2ccccc2)n1
inactive: [1] 101% | [2] 91.7% | [3] 92.8% | [4] 82.3% | [5] 81.6% | [6] 74.9% | [7] 52.4% | [8] 91.9% | [9] 67% | [10] 99.3%

CCCCCC(=O)OCc1ccc(Cl)c(Cl)c1
inactive: [1] 105% | [2] 98.8% | [3] 90.4% | [4] 110% | [5] 116% | [6] 99.3% | [7] 108% | [8] 105% | [9] 103% | [10] 104%

COc1cc2ncnc(Oc3cccc(NC(=O)Nc4cc(C(C)(C)C(F)(F)F)on4)c3)c2cc1OC
inactive: [1] 31.4% | [4] 10.7% | [5] 16.7% | [6] 26.9% | [7] 38.2% | [8] 33%
active: [2] 2.56% | [3] 2.64% | [9] -10.4% | [10] -2.42%

CCCCCc1ccc(C)cc1OC(=O)CCl
inactive: [1] 109% | [2] 98.8% | [3] 90.9% | [4] 110% | [5] 103% | [6] 105% | [7] 102% | [8] 112% | [9] 107% | [10] 111%

CNC(=O)c1cc(COc2nnc(Nc3ccc(Cl)cc3)c3ccoc23)ccn1
active: [8] -65.6%
inactive: [1] 31.9% | [2] 69.7% | [3] 22.4% | [4] 18.5% | [5] 43.1% | [6] 14.2% | [7] 10.4% | [9] 33.3% | [10] 78.9%

Ic1ccccc1-c1ccccc1
inactive: [1] 114% | [2] 104% | [3] 95% | [4] 102% | [5] 105% | [6] 105% | [7] 122% | [8] 108% | [9] 99% | [10] 103%

CN1C/C=C\CCOc2cccc(c2)-c2ccnc(n2)Nc2cccc(c2)C1
active: [1] 5.04% | [2] -18.5% | [3] -79.4% | [4] -38.6% | [5] -86.1% | [6] -50.8% | [7] -86.3% | [8] -91.8% | [9] -73.7% | [10] -78.4%
